A number with no mark means an inactive call. The source made the active and inactive calls.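 Rule for the calls, unless noted: active = mean inhibition over 43.08%, the solvent-only control mean plus 3 SD; inactive = the rest.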

Experiment [1] deals with Nuclear receptor coactivator 3 (Homo sapiens) (UniProt Q9Y6Q9). The experiment is described as follows: NCOA3 GAL4-fusion reporter inhibition – cell-based, luminescence, quadruplicate, confirmation (AID 588792).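 Note: 0% = DMSO treated cells and 100% = gossypol at 36 µM.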 The settings on record: HEK293 GAL4-SRC3 luciferase reporter, at 3.6 µM, active compounds read high.
The test system of experiment [2] is transactivating tegument protein VP16 (Human herpesvirus 1), Gal4-VP16 luciferase reporter. The experiment is described as follows: repression of VP16-driven luciferase reporter – cell-based, luminescence, high throughput, counter-screen for SRC3 inhibitor project (AID 588794; in the data active = inhibition above about 30%). The settings on record: mammalian cells, at 3.6 µM, active compounds read high.
The target in experiment [3] is Nuclear receptor coactivator 1 (Homo sapiens) (UniProt Q15788). Put plainly: NCOA1 GAL4-fusion reporter inhibition – cell-based, luminescence, quadruplicate, confirmation (AID 588820;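 active = mean inhibition above 46.68%, the untreated control wells mean plus 3 SD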;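 note: 0% = DMSO wells and 100% = gossypol 36 µM treated wells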). The settings on record: HEK293 GAL4-SRC1 luciferase reporter, at 3.6 µM, active compounds read high.
Experiment [4] is described as follows: repression of VP16-driven luciferase reporter – cell-based, luminescence, high throughput, counter-screen for SRC1 inhibitor project (AID 588824; in the data active = inhibition above about 25%). The settings on record: cell-based VP16 transactivation luciferase luminescence; at 3.6 µM; active compounds read high.
Experiment [5] is described as follows: StAR promoter reporter inhibitors, counter-screen for LRH-1 inverse agonist project, cell-based, luminescence, high throughput (AID 651611; in the data active = inhibition above about 28%). The settings on record: StAR promoter luciferase reporter counterscreen, at 3.6 µM, active compounds read high.
Experiment [6] has as its target Nuclear receptor subfamily 5 group A member 2 (Homo sapiens) (UniProt O00482). The experiment is described as follows: NR5A2 activity suppression in reporter cells – cell-based, luminescence, confirmation (AID 651613; in the data active = inhibition above about 42%;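 note: HEK293T cells co-transfected with LRH-1 and StAR promoter luciferase reporter; 0% = vehicle wells and 100% = parental cells lacking receptor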). The settings on record: cell-based LRH-1 luciferase reporter, inverse agonism; at 3.6 µM; active compounds read high.
Experiment [7] has as its target Steroidogenic factor 1 (Homo sapiens) (UniProt Q13285). Put plainly: inverse agonism at SF1 nuclear receptor – cell-based, luminescence, high throughput, counter-screen for LRH-1 inverse agonist project (AID 651614; in the data active = inhibition above about 44%;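 note: cells cotransfected with StAR promoter reporter and SF1 expression vector; 0% = vehicle on cells with receptor and 100% = vehicle on cells lacking receptor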). The settings on record: cell-based SF1 luciferase reporter, at 3.6 µM, active compounds read high.
Experiment [8] is described as follows: compounds suppressing VP16-driven luciferase signal – cell-based, luminescence, high throughput, counter-screen for LRH-1 inverse agonist project (AID 651615; in the data active = inhibition above about 33%). The settings on record: Gal4-VP16 luciferase reporter cells, at 3.6 µM, active compounds read high.

Chain of Nuclear receptor coactivator 1 (Homo sapiens) (Q15788 whole entry, looked up, the tested form may be a part): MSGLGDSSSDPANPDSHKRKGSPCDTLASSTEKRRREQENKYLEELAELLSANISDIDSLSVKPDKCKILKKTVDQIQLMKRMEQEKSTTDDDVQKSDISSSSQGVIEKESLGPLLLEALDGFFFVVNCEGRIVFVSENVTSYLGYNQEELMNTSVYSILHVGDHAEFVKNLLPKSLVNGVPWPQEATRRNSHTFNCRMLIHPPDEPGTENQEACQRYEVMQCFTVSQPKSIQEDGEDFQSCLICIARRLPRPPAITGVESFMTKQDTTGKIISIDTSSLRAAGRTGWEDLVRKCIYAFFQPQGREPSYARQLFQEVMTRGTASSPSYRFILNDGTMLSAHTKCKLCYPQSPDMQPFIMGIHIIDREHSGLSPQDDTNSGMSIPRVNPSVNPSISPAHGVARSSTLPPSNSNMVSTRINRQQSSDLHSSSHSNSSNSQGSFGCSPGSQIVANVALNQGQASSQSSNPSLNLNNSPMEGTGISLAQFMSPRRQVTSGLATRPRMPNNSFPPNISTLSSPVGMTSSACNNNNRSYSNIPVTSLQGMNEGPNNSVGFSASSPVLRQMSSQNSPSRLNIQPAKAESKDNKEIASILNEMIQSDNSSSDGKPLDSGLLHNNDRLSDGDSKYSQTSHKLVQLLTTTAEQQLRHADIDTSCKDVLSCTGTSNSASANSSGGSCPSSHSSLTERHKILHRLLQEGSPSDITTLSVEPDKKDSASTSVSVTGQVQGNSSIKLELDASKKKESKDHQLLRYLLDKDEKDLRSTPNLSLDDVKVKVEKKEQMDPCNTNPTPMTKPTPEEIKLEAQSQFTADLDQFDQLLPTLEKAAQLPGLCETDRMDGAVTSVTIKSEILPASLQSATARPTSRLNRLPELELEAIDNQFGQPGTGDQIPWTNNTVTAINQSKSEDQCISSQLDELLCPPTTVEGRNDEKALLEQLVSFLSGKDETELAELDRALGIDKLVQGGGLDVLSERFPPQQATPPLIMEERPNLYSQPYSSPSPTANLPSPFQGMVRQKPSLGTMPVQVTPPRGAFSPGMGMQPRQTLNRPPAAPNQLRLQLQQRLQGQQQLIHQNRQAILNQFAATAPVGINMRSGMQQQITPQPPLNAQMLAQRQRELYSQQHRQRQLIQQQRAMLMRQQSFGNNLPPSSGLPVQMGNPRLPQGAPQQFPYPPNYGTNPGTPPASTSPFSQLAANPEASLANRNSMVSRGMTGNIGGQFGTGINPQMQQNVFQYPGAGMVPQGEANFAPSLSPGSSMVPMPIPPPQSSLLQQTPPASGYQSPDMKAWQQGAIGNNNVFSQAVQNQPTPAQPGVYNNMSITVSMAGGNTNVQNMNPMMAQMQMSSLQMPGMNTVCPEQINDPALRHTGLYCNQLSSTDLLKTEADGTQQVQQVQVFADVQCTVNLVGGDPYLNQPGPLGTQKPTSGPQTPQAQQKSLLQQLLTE
Chain of Steroidogenic factor 1 (Homo sapiens) (Q13285 whole entry, looked up, the tested form may be a part): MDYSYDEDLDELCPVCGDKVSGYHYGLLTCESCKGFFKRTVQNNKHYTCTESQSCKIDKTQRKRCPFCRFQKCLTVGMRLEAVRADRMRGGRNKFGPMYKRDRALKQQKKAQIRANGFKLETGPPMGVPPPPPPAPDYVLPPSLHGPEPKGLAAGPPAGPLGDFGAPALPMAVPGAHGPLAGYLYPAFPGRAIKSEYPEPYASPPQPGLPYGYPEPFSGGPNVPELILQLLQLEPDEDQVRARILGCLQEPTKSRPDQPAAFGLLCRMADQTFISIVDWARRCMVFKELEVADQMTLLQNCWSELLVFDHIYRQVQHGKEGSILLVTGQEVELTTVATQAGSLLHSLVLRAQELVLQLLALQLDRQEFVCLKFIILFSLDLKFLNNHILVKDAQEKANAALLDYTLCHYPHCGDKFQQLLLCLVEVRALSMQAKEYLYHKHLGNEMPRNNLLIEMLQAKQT
Chain of Nuclear receptor coactivator 3 (Homo sapiens) (Q9Y6Q9 whole entry, looked up, the tested form may be a part): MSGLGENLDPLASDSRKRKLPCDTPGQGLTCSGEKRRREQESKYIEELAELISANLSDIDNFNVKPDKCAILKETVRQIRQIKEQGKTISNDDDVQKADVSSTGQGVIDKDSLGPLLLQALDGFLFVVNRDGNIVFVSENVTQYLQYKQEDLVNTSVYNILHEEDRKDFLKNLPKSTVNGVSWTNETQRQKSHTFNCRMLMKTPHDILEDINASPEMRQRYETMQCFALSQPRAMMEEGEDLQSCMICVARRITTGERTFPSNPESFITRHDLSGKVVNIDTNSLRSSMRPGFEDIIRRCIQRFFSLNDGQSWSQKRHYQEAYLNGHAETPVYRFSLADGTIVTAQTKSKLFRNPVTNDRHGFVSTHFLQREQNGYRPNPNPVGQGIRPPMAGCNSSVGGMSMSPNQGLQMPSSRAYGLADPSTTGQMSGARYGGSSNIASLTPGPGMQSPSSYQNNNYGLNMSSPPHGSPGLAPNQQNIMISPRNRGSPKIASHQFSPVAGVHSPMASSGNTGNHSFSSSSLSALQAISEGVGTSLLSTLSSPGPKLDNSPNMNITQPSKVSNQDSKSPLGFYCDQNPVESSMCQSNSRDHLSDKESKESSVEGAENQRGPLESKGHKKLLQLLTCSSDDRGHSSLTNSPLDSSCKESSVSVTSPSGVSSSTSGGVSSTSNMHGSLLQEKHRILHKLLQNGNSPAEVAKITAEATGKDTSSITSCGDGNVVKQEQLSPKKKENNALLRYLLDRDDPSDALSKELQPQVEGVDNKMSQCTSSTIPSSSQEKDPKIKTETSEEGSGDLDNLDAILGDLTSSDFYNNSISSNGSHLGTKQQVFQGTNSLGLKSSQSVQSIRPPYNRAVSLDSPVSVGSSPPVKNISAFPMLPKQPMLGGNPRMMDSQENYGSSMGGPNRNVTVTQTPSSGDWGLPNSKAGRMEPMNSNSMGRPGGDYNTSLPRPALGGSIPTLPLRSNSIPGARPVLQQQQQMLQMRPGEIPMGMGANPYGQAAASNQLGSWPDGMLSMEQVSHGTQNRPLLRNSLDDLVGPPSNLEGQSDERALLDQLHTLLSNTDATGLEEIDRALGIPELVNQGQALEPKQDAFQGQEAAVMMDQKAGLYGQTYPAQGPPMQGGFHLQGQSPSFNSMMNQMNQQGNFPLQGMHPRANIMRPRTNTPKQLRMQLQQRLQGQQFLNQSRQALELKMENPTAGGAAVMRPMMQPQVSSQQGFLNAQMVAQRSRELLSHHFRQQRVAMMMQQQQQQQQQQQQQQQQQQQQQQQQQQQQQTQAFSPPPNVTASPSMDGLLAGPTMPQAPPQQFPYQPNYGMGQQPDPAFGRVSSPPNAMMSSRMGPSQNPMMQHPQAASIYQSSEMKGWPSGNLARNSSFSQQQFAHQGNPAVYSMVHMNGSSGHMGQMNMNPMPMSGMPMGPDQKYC
Chain of Nuclear receptor subfamily 5 group A member 2 (Homo sapiens) (O00482 whole entry, looked up): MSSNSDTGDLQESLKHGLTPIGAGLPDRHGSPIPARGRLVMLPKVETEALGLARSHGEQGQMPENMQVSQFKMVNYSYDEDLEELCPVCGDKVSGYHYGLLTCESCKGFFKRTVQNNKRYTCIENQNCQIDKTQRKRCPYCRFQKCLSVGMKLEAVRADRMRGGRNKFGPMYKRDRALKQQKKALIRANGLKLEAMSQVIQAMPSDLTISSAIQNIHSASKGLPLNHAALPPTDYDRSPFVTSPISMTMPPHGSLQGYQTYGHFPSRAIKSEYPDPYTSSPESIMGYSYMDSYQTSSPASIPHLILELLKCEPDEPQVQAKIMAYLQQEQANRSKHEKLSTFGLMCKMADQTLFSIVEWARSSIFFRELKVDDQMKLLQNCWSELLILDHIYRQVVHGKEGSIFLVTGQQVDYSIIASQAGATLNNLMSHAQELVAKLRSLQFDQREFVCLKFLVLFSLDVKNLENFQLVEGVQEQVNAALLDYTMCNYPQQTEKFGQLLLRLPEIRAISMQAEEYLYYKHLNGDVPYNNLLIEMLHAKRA

For the compound `CN(Cc1cnc2nc(N)nc(N)c2n1)c1ccc(C(=O)NC(CCC(=O)O)C(=O)O)cc1C(F)(F)F` (stereo unspecified), the inhibition in experiment [1] is 60.4% (active); in experiment [2], 7.16%; in experiment [3] it was 51.9% (active); in experiment [4], 5.94%; in experiment [5], 79.6% (active); in experiment [6], 56.4% (active). In addition, the inhibition in experiment [7] was 49.1% (active); in experiment [8] it was 21.3%.

`N=c1c2c(-c3ccccc3)c(-c3ccccc3)n(Cc3ccco3)c2ncn1CCO`: the inhibition was 23.5% in experiment [1]; 54.5% (active) in experiment [2]; 41% in experiment [3]; 56.2% (active) in experiment [4]; 54.3% (active) in experiment [5]; 64.8% (active) in experiment [6]. Moreover, the inhibition in experiment [7] is 64% (active); in experiment [8], 74.8% (active).

Regarding `COc1ccc(-c2c[n+]3c(n2-c2ccc(C)cc2)CCCCC3)cc1`, the inhibition in experiment [1] is 36.5%; in experiment [2], 60.1% (active); in experiment [3], 32.6%; in experiment [4], 60.2% (active); in experiment [5], 53% (active); in experiment [6] it was 105% (active). The results for the inhibition in experiment [7] and in experiment [8] were 82% (active) and 73.7% (active), respectively.

Consider `CC(=NNC(=S)Nc1cccc(Cl)c1)c1ccccn1`, for which the inhibition is 71% (active) in experiment [1]; 66.5% (active) in experiment [2]; 44.7% in experiment [3]; 65.1% (active) in experiment [4]; 76.5% (active) in experiment [5]; 90.8% (active) in experiment [6]. Further, the inhibition in experiment [7] was 91.1% (active); in experiment [8] it was 75.7% (active).

As for `COC(=O)c1c(NC(=O)c2cccc([N+](=O)[O-])c2)sc(C(N)=O)c1C`, the inhibition in experiment [1] was 23.4%; in experiment [2] it was 55.9% (active); in experiment [3], 18.9%; in experiment [4], 47.2% (active); in experiment [5], 46.9% (active); in experiment [6], 84.6% (active). For the same compound, the inhibition in experiment [7] was 80.5% (active); in experiment [8], 69.2% (active).

For the compound `CC(C)(O)C#Cc1ccc([C@@H]2C[C@H]3CN(c4ccccc4)C(=O)[C@]34CCCN24)s1`, the inhibition was 42.9% in experiment [1]; 41.9% (active) in experiment [2]; 45.8% in experiment [3]; 42.1% (active) in experiment [4]; 61.3% (active) in experiment [5]; 82% (active) in experiment [6]. Besides, the inhibition was 28.3% in experiment [7] and 88.8% (active) in experiment [8].

As for `Cc1ccc(-c2cc3cccc[n+]3cc2-c2ccc(C)cc2)cc1`, the inhibition is 72.3% (active) in experiment [1]; 53.5% (active) in experiment [2]; 35.9% in experiment [3]; 64.4% (active) in experiment [4]; 56.9% (active) in experiment [5]; 91.7% (active) in experiment [6]. The inhibition was 83.4% (active) in experiment [7] and 79.4% (active) in experiment [8].

`C=CCn1c(C)cc(C(=O)CN2C(=O)c3ccccc3S2(=O)=O)c1C`: the inhibition in experiment [1] was 89.7% (active); in experiment [2], 74.1% (active); in experiment [3], 77.3% (active); in experiment [4], 72.7% (active); in experiment [5], 89% (active); in experiment [6], 91.1% (active). Further, the values for the inhibition in experiment [7] and in experiment [8] were 90.7% (active) and 83.8% (active), respectively.

Regarding `CC(=O)c1cccc(N=c2scc(-c3ccc(S(=O)(=O)N4CCOCC4)cc3)n2CCO)c1`, the inhibition in experiment [1] is 21.9%; in experiment [2], 47.4% (active); in experiment [3], -14.3%; in experiment [4] it was 49.4% (active); in experiment [5] it was 35.2% (active); in experiment [6], 63.3% (active). Further, the inhibition was 69.7% (active) in experiment [7] and 61.1% (active) in experiment [8].

For `Cn1cc(/C=C/c2cc[n+](C)cc2)c2cc(Cl)ccc21`, the inhibition was 21.6% in experiment [1]; 43.1% (active) in experiment [2]; 21.5% in experiment [3]; 38.8% (active) in experiment [4]; 47.9% (active) in experiment [5]; 81.2% (active) in experiment [6]. In addition, the inhibition is 78.8% (active) in experiment [7] and 73.9% (active) in experiment [8].

As for `Cc1ccnc2c1ccc1c(C)ccnc12`, the inhibition is 86.2% (active) in experiment [1]; 54.3% (active) in experiment [2]; 73.3% (active) in experiment [3]; 61.9% (active) in experiment [4]; 88.8% (active) in experiment [5]; 108% (active) in experiment [6]. Moreover, the inhibition in experiment [7] was 87% (active); in experiment [8], 65.1% (active).

For `N=c1c2c(n(Cc3ccc(Cl)cc3)c3c1CCC3)CCC2`, the inhibition in experiment [1] was 55.8% (active); in experiment [2] it was 68.7% (active); in experiment [3] it was 47.1% (active); in experiment [4], 61.9% (active); in experiment [5] it was 58.6% (active); in experiment [6], 105% (active). Also, the inhibition in experiment [7] is 85.1% (active); in experiment [8] it was 78.3% (active).

As to `CCCCC(=O)NC(c1ccccc1)c1ccc2cccnc2c1O` (stereo unspecified), the inhibition in experiment [1] was 53.3% (active); in experiment [2], 36.9% (active); in experiment [3], 27.8%; in experiment [4] it was 29.2% (active); in experiment [5], 60.3% (active); in experiment [6], 69.5% (active). Further, the inhibition in experiment [7] is 63.6% (active); in experiment [8], 73% (active).

In the case of `Cc1cc(/C=C2\SC(=S)N(C)C2=O)c(C)n1-c1ccc(O)cc1`, the inhibition in experiment [1] is 73.9% (active); in experiment [2], 61.8% (active); in experiment [3], 49% (active); in experiment [4], 47.5% (active); in experiment [5], 40.3% (active); in experiment [6], 7.93%. The inhibition in experiment [7] is 48% (active); in experiment [8] it was 39.5% (active).

Consider `CCCCCCCCCCn1ccc(=N)cc1`, for which the inhibition in experiment [1] is 70.1% (active); in experiment [2] it was 81.1% (active); in experiment [3], 51.3% (active); in experiment [4], 80.4% (active); in experiment [5] it was 69.4% (active); in experiment [6] it was 102% (active). In addition, the figures for the inhibition in experiment [7] and in experiment [8] were 90.2% (active) and 83.7% (active), respectively.

For the compound `Cc1ccc(NCCN(C)C)c2c(=O)c3cc(O)ccc3sc12`, the inhibition in experiment [1] is 40.4%; in experiment [2] it was 41.6% (active); in experiment [3], 46.6%; in experiment [4] it was 29.6% (active); in experiment [5], 41.3% (active); in experiment [6], 67.3% (active). The inhibition in experiment [7] is 54.6% (active); in experiment [8], 55.7% (active).

On to `CC(C)CCCCCCCCCCCCC(=O)NCC(=O)NC1C(O)C(O)C(Nc2ncnc3nc[nH]c23)OC1C(O)CO` (stereo unspecified), for which the inhibition is 96.9% (active) in experiment [1]; 95.9% (active) in experiment [2]; 94.2% (active) in experiment [3]; 95.4% (active) in experiment [4]; 96.7% (active) in experiment [5]; 110% (active) in experiment [6]. For the same compound, the inhibition in experiment [7] was 98.1% (active); in experiment [8] it was 98.2% (active).

Source of the values: PubChem BioAssay.
